Bioassay records deposited in PubChem by National Center for Advancing Translational Sciences (NCATS).
KB-V1 cytotox: kills drug-selected multidrug resistant KB-V1 cells. 400,000 tested, 3.4% active. AID 1347076. KB-V1 MDR cells viability, CellTiter-Glo, 72 h. Potency, µM (top dose mostly 46.1 µM), hits mostly cytotoxic; also: nearly all actives have a fitted effect of over 60% in size
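KB-V1 MDR subline cells in DMEM (phenol-red free, 10% FBS) exposed to compounds in qHTS concentration series for 72 h at 37 degrees C. Viability read by CellTiter-Glo luminescence; concentration-effect curves fitted after normalization and correction.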
DT40 TDP1 no CPT: qHTS for Inhibitors of human tyrosyl-DNA phosphodiesterase 1 (TDP1): qHTS in cells in absence of CPT. DT40 Tdp1-/- hTDP1 cells, no CPT, ATP luminescence, 48 h. Potency, µM (doses to about 46.2 µM), actives largely listed as inhibitors. 420,000 tested, 15% active; also: nearly all actives have a fitted effect of over 55% in size
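Chicken DT40 Tdp1-/- cells complemented with human TDP1, screened without camptothecin (DMSO vehicle only), 400 cells/well. Compounds pin-transferred, cells incubated at 37 °C for at least 48 hr. Growth read as ATP-dependent luminescence (CellTiter-Glo, 30 min at RT).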
KB-3-1 tox: kills parental KB-3-1 adenocarcinoma cells | Potency, µM (highest dose often 46.1 µM), actives largely listed as cytotoxic | 400,000 tested, 1.4% active | KB-3-1 viability, CellTiter-Glo ATP luminescence, 72 h; also: nearly all actives have a fitted effect of over 60% in size
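72 h, 37 °C compound treatment of KB-3-1 parental cells; CellTiter-Glo added, 10 min, luminescence read. Data corrected against DMSO-only plates and normalized before curve fitting.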
HT1080NT lethal: kills 2HG-producing HT-1080-NT fibrosarcoma cells | HT-1080-NT fibrosarcoma viability, CellTiter-Glo ATP luminescence, 48 h | Potency, µM (series often up to 46.1 µM), usual class: cytotoxic | 360,000 tested, 1.6% active | AID 686970;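 also: NT is the 2HG producing partner of a matched IDH1 knockdown line; nearly all actives have a fitted effect of over 55% in size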
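Compounds were tested in concentration-response format on HT-1080-NT cells for 48 hours at 37 degrees C. Cell viability came from CellTiter-Glo luminescence; curves were classified by r2, response magnitude and activity.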
DT40 TDP1 CPT: growth inhibition of DT40 Tdp1-/-;hTDP1 cells with camptothecin (screen for TDP1 inhibitors). chicken DT40 Tdp1-/-;hTDP1 cells + 20 nM CPT, ATP luminescence, 48 h. Potency, µM (series often up to 46.2 µM), most hits filed as inhibitors. 420,000 tested, 12% active. AID 686979; also: nearly all actives have a fitted effect of over 55% in size
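Cell growth measured by CellTiter-Glo luminescence after a minimum 48 h, 37 C compound exposure with 20 nM CPT in Tdp1-knockout DT40 cells stably expressing hTDP1, seeded 400/well; qHTS titration format.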
HT1080 IDH1KD tx: kills HT-1080 cells with IDH1 knockdown; Potency, µM (doses to about 46.1 µM), hits mostly cytotoxic; 360,000 tested, 2% active; HT-1080 IDH1 knockdown viability, ATP luminescence, 48 h
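In this qHTS, HT-1080 cells depleted of IDH1 are exposed for 48 h at 37 °C to compound titrations. Toxicity is scored from CellTiter-Glo luminescence, with DMSO as full viability and medium alone as none.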
Numbers stand for hits; 0 = inactive; ? = inconclusive; - = no result shown; [ ] = dose if it differs, or a comment. A selection: hits, their analogues and other compounds. The true share with any hit is near 19%. Calls follow the shape of the dose curve; as a rule, active = well fitted curve in the direction sought with a large enough effect; inconclusive = small, poorly fitted or top-dose-only effect, or another doubt; inactive = no such curve, though single readings can be large; an effect the other way counts as inactive or inconclusive.

SMILES	KB-V1 cytotox	DT40 TDP1 no CPT	KB-3-1 tox	HT1080NT lethal	DT40 TDP1 CPT	HT1080 IDH1KD tx
COc1cccc(-c2nn(-c3ccccc3)cc2CN(C)Cc2ccon2)c1	0	11µM	0	0	0	0
Cc1[nH]c(=O)n(C(C)C)c(=O)c1Br	0	0	0	0	0	0
O=C(NC(NCc1cccnc1)C(Cl)(Cl)Cl)c1cccc2ccccc12 (centres undefined)	0	14.6µM	0	0	?	0
Cc1cc(C)n(-c2nc(NCCCN(C)C)c3c4c(sc3n2)CCCC4)n1	?	?	?	14.6µM	?	?
CCc1cc(=O)oc2cc(C)c(CN3CCCC(C)C3)c(O)c12 (centres undefined)	?	?	0	0[9.24 µM]	?	0
Cc1cccc(CNC(=O)C2CCC(=O)N(CCCc3ccccc3)C2)c1 (centres undefined)	?	?	0	0	?	0
O=C(CCl)NCCCN(C(=O)C(Cl)Cl)c1ccc([N+](=O)[O-])cc1	?	13µM	0	?	9.2µM	?
COC(=O)c1ccccc1NC(=O)c1cc(CN2CCOCC2)on1	0	0	0	-	0	-
CC(C)CN(C(=O)CN(C)CC(=O)Nc1ccc(Cl)c(C(F)(F)F)c1)c1c(N)n(CC(C)C)c(=O)[nH]c1=O	0	18µM	0	0	?	0
COc1cc(NC(=O)N2CCc3c(sc4c3CCCC4)C2c2ccccc2)cc(OC)c1OC (centres undefined)	?	21µM	0	-	10µM	-
COc1ccc(C=CC(=O)c2ccc(OC)c(OC)c2)cc1O	?	18µM	?	0	15µM	21µM
CC(=O)c1ccc(N=C2C(=O)Nc3ccccc32)cc1	0	13µM	0	0	?	0
Nc1ccc2c(c1)[nH]c(=O)c1cc(N)ccc12	0	?	0	0	0	0
CCOC(=O)C1CC(c2ccccc2)=NNC1=O (centres undefined)	0	0	0	0	0	0
Cc1cccc(OCc2n[nH]c(=S)n2C2CCCCC2)c1	0	?	0	?	23.1µM	?
COc1ccc(-c2csc(NC(=O)CSc3nnc(Nc4ccccc4C)s3)n2)cc1	0	6.5µM	0	21µM	6.5µM	21µM
c1ccc(-c2cc(NCCN3CCCCC3)c3ccccc3n2)cc1	?	16.4µM	?	20.6µM	23.1µM	20.6µM
COc1ccc(OC)c(N(CC(=O)NCCSC2CCCCC2)S(=O)(=O)c2ccccc2)c1	-	?	-	0	?	0
O=C(CSc1nnc(-c2ccc(Cl)cc2)n1-c1ccc(Cl)cc1)N/N=C/c1ccco1	?	?	0	?	20.6µM	?
CCOC(=O)c1cnc2ccc(C)cc2c1Sc1ccccc1	?	26µM	?	0	?	0
Cc1ccc(S(=O)(=O)n2ccc3c(OCCOCCNCc4ccc(F)cc4)cccc32)cc1	?	18µM	?	16µM	?	21µM
CC(=O)c1cccc(CN2CCCC(C(=O)Nc3ccc(-c4ccco4)cc3)C2)c1 (centres undefined)	0	?	0	0	15µM	?
CCOc1cccc2sc(N(CCCN(C)C)C(=O)c3ccc(S(=O)(=O)N(CC)Cc4ccccc4)cc3)nc12	10µM	?	?	?	?	23µM
CC(=O)c1ccc(Nc2cc(C)nc3c(C)cccc23)cc1	2.9µM	1.3µM	0	5.2µM	1.3µM	3.7µM
CCn1c(C(C)NC(=O)c2cccs2)n[nH]c1=S (centres undefined)	0	?	0	0	?	0
SMILES	KB-V1 cytotox	DT40 TDP1 no CPT	KB-3-1 tox	HT1080NT lethal	DT40 TDP1 CPT	HT1080 IDH1KD tx
Cc1ccccc1NC(=O)Cn1c(=O)n(Cc2ccc3c(c2)OCO3)c(=O)c2oc3ccccc3c21	-	8.2µM	-	-	4.1µM	-
COc1ccc(-c2cnc3c(NC=O)cc(-c4ccccc4OC)cn23)cc1OC	1.2µM	0.0073µM	0.18µM	0.046µM	0.029µM	0.18µM
COc1cccc2cc(CC(=O)c3ccccc3)c(=O)oc12	0	0	0	0	0	0
O=C(Nc1ccccc1N1CCCC1)C1CCN(S(=O)(=O)c2ccc(F)cc2)CC1	8.2µM	?	?	0	?	0
C=CCNC(=O)NC(=O)CSc1nnc(C(F)(F)F)n1C	0	0	0	0	0	0
O=C(NC(NCc1ccccc1)C(Cl)(Cl)Cl)c1cccnc1 (centres undefined)	0	0	0	0	0	0
COc1ccc(OC)c(NC(=O)c2cc(-c3cc(C)c(C)cc3O)n[nH]2)c1	0	?	0	0	0	0
CC(C)CC(=O)Nc1cccc(-c2cn3cccnc3n2)c1	0	0	0	-	0	-
CC(C)C[C@H](N)C(=O)N[C@H](C(=O)N[C@H](C(=O)N[C@@H](Cc1ccc(O)cc1)C(=O)N1CCC[C@H]1C(=O)N[C@@H](Cc1c[nH]c2ccccc12)C(=O)N[C@H](C(=O)N[C@@H](CCC(N)=O)C(=O)N[C@@H](CCCN=C(N)N)C(=O)O)[C@@H](C)O)C(C)C)C(C)C	-	0[4.12 µM]	-	-	0[4.12 µM]	-
Cc1ccc(S(=O)(=O)N2CCOCC2)cc1C(=O)NCc1ccccn1	?	0	0	0	0	0
CNc1cccc(S(=O)(=O)N2CCCN(S(=O)(=O)c3ccc4c(c3)OCCO4)CC2)c1	0	-	0	-	-	-
CCOC(=O)c1sc(NC(=O)c2cc(CC)on2)c(C(=O)OCC)c1C	0	0	0	-	?	-
CC(C(=O)Nc1ccc(S(=O)(=O)N2CCCC2)cc1)N1CCCC(C(N)=O)C1 (centres undefined)	0	0	0	0	0	0
O=C(C1CCCN(S(=O)(=O)c2cccc3nsnc23)C1)N1CCc2ccccc2C1 (centres undefined)	0	23µM	0	0	?	0
COC(=O)c1cccc(Nc2c(-c3ccc(O)c(OC)c3)nc3nc[nH]n23)c1	0	?	0	-	?	-
CC(CC(=O)Nc1ccc2c(c1)c(=O)n(C)n2Cc1ccc(Cl)cc1)C(F)(F)F (centres undefined)	0	9.2µM	0	0	?	0
Brc1ccc(/C=N/Nc2nc3ccccc3o2)cc1	0	0	0	0	0	0
COc1ccc(-c2[nH]ncc2CNC(C)c2ccccc2Cl)cc1F (centres undefined)	0	23µM	0	0	16µM	0
Cc1ccnc2c(Cl)c(Cl)ccc12	0	0	0	-	0	-
CN(CC(=O)Nc1cccc(F)c1)C(=O)c1cccc(S(=O)(=O)N2CCN(Cc3ccccc3)CC2)c1	?	8.2µM	?	0	8.2µM	0
O=S(=O)(NCCCCNS(=O)(=O)c1cccc2cccnc12)c1cccc2cccnc12	0	0	0	-	0	-
COc1cc2c(=O)c(S(=O)(=O)c3ccc(F)cc3)cn(Cc3ccccc3C)c2cc1OC	0	18µM	0	-	16µM	-
Cc1nc2ccccc2c2c(N)cccc12	0	0	0	0	0	0
CCc1ccc(NC(=O)c2nnn(Cc3cccc(C(F)(F)F)c3)c2N)cc1	0	0	?	-	0	-
CSc1nnc2c3c4c(sc3nc(-n3nc(C)cc3C)n12)COC(C)(C)C4	0	29.1µM	0	0	?	0
